ChEMBL document CHEMBL1201862, “PubChem BioAssay data set” (2004)
About 6,500 (4.3%) of roughly 150,000 compounds were called active. Roughly 12% stayed inconclusive and do not appear here. No cut-off for these calls is given here. Many of the other results were omitted from the sample, so actives are more common in it than they were.

Each compound was assayed against T1, 15-hydroxyprostaglandin dehydrogenase [NAD(+)] (Homo sapiens) (UniProt P15428).
T1 sequence (whole entry): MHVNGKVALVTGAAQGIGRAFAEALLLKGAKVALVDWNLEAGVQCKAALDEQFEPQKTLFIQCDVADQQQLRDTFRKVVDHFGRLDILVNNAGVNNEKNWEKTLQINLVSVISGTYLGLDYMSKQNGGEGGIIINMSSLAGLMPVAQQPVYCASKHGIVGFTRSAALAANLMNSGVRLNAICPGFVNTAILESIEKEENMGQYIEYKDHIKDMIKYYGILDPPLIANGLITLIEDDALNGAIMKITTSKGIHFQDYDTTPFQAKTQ

SMILES	Potency
O=C(O)c1cc(/N=N\c2ccc(S(=O)(=O)Nc3ccccn3)cc2)ccc1O	14.1 µM (active)
O=C(O)c1cc(/N=N/c2ccc(S(=O)(=O)Nc3ccccn3)cc2)ccc1O	15.8 µM (active)
O=C(/C=C\c1ccco1)Nc1nc(-c2ccccc2)cs1	inactive
